Test results taken from PubChem BioAssay (EPA / NIEHS).
“And” between values parts separate entries of the source, which are not always exact repeats. Equal values may be shown once. The source made the active and inactive calls. Rule for the calls: active = hit-call score of the fitted dose curve at least 0.9, where 1 is the maximum; inactive = score below 0.9.

Read-out: TIMP metallopeptidase inhibitor 1 (TIMP1), TIMP1 (gene 7076)
Experiment: BSK_hDFCGF_TIMP1: BioMAP Diversity Plus: hDFCGF Assay for TIMP metallopeptidase inhibitor 1 (TIMP1) Biomarker Activity (AID 2283062)
Details: primary human foreskin fibroblasts; actives raise or lower the signal
Description: BSK_hDFCGF is a cell-based, multiplexed-readout assay that uses foreskin fibroblast, a human skin primary cell, with measurements taken at 24 hours after chemical dosing in a 96-well plate.BSK_hDFCGF_TIMP1 is an assay component measured in the BSK_hDFCGF assay. It measures TIMP-1 antibody related to regulation of gene expression using ELISA technology.Data from the assay component BSK_hDFCGF_TIMP1 was analyzed into 1 assay endpoint. This assay endpoint, BSK_hDFCGF_TIMP1, was analyzed with bidirectional fitting relative to DMSO as the negative control and baseline of activity. Using a type of binding reporter, gain or loss-of-signal activity can be used to understand changes in the signaling as they relate to the gene TIMP1. Furthermore, this assay endpoint can be referred to as a primary readout, because this assay has produced multiple assay endpoints where this one serves a signaling function. To generalize the intended target to other relatable targets, this assay endpoint is annotated to the protease inhibitor intended target family, where the subfamily is metalloproteinase inhibitor.
The levels of cell surface (or secreted, indicated by the prefix "s") biomarker endpoints were measured by ELISA. Overt cytotoxicity to cells in confluent adherent cultures (all systems other than the BT system) was assessed by measuring total protein levels using sulforhodamine B (SRB) staining in parallel cultures at the time of biomarker measurements, indicated as SRB endpoints. For proliferation assays for adherent cell types, individual cell types are cultured at sub-confluence and relative cell numbers quantified by SRB staining at time points optimized for each system (48 h: 3C and CASM3C systems; 72 h: BT and HDF3CGF systems; 96 h: SAg system). SRB was performed by staining cells with 0.1% SRB after fixation with 10% TCA and reading wells at 560 nm.Viability and proliferation of PBMC (T cells) was quantified by Alamar Blue reduction for the SAg and BT systems. For PBMC viability (referred to as PBMC Cytotoxicity within the assay endpoint names), cells were plated (75,000/well in a 96-well plate) and then chemical samples added for 1 h before addition of activators, SEB and TSST-1 (20 ng/mL final concentration each). Cells were incubated for 90 h. Then, Alamar Blue (20 uL/well) (Invitrogen, Cat DAL1100) was added for 6 h, and the plates were read with a fluorescence microplate reader at 546/580 nm (excitation/emission). For PBMC proliferation, cells were plated and activated as above but incubated for only 16 h prior to addition of Alamar Blue. Plates were read after 6 h.

Compound	outcome	AC50
CC(C)C1OCCN1CCOC(=O)NCCCCCCNC(=O)OCCN1CCOC1C(C)C (configuration not stated)	inactive	–
CCC[Si](OC(C)=O)(OC(C)=O)OC(C)=O	inactive	–
Sc1nc2ccccc2s1	inactive	–
CN(C)Cc1cc(C(C)(C)C)c(O)c(C(C)(C)C)c1	inactive	–
CCC(C)=NO	inactive	–
CCCCCCCCCCCCCCCCCC[N+](C)(C)C	–	3.47 µM (active)
COc1ccc(C(=O)c2ccccc2O)c(O)c1	inactive	–
CCCCCCCCCCC1CO1 (configuration not stated)	–	20 µM (active)
Oc1cccc2ccccc12	inactive	–
C1CN(CCOCCN2CCOCC2)CCO1	inactive	–
OC(C(F)(F)F)(C(F)(F)F)C(O)(C(F)(F)F)C(F)(F)F	inactive	–
CCCCC(CC)COC(=O)C=Cc1ccc(OC)cc1 (configuration not stated)	inactive	–
COc1cc(CNC(=O)CCCC/C=C/C(C)C)ccc1O	inactive	–
CCCCCCC(O)CCCCCCCCCCC(=O)OC (configuration not stated)	inactive	–
CC[N+](CC)(CC(=O)Nc1c(C)cccc1C)Cc1ccccc1	inactive	–
CN(C)CCC(c1ccc(Cl)cc1)c1ccccn1 (configuration not stated)	inactive	–
CC(C)CC(=O)CC(C)CC(C)C (configuration not stated)	inactive	–
COC(=O)/C=C\C(=O)OC	inactive	–
CC[N+](CC)(CC(=O)Nc1c(C)cccc1C)Cc1ccccc1 (tested in a mixture with another compound)	inactive	–
Cc1cccnc1	inactive	–
O=[N+]([O-])c1cc(S(=O)(=O)Nc2ccccc2)ccc1Nc1ccccc1	–	30.3 µM (active) and 29.5 µM (active)
O=C(C(=O)c1ccccc1)c1ccccc1	inactive	–
CN(C)c1ccc(C(c2ccccc2)c2ccc(N(C)C)cc2)cc1	inactive	–
Cc1c(C(N)=O)cc([N+](=O)[O-])cc1[N+](=O)[O-]	inactive	–
COc1ccccc1Oc1c(NS(=O)(=O)c2ccc(C(C)(C)C)cc2)nc(-c2ncccn2)nc1OCCO	inactive	–
Cc1cc(-n2nc3ccc(Cl)cc3n2)c(O)c(C(C)(C)C)c1	inactive	–
CCCCCCCCCC/C=C/C1CC(=O)OC1=O (configuration not stated)	inactive	–
